# Test: viability profiling in RPMI8226 myeloma cells – cell-based, resazurin fluorescence, basal, 24 h, PK04 Diversity Set, profiling panel (AID 1180);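 also: RPMI8826 multiple myeloma cell line at 5000 cells per well; test concentration not given here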
# Details: higher = more signal
row,SMILES,z-score
1,CC(C)c1ccc(NN2C(C(O)c3ccc4c(c3)OCO4)C=CC3C(=O)N(c4ccccc4)C(=O)C32)cc1 (stereo unspecified),-0.191
2,CN1C(=O)[C@@]2(CCC(=O)OC(C)(C)C)N=C(c3ccc(OCCCO)cc3)O[C@H]2c2ccccc21,-1.99
3,COC(=O)[C@@]1(Cc2ccc(F)cc2)[C@@H]2C(=CC(=O)[C@H]2CC(=O)C(=O)N(C)C)CN1C(=O)c1ccccc1,-2.94
4,O=C(CS)NCCCCCNC(=O)[C@H]1C[C@H]2C(=O)N3CCC[C@H]3C(=O)N2[C@H]1c1cccc(OCCO)c1,0.472
5,C=CCOC(=O)[C@H]1[C@@H]2C(=O)O[C@@H](c3ccccc3)[C@@H](c3ccccc3)N2[C@@H](c2ccc(OCCOC(=O)[C@H]3C[C@H]4C(=O)N[C@@H](Cc5ccccc5)C(=O)N4[C@H]3c3ccc(O)cc3)cc2)[C@]12C(=O)Nc1ccccc12,1.74
6,COc1ccc([Si](C)(C)[C@@H]2[C@@H](CCO)O[C@]3(C(=O)N(Cc4ccc(NC(C)=O)cc4)c4ccccc43)[C@H]2C)cc1,-5.29
7,CCCCCN1CC=CC23O[C@@H]4C=CCOC(=O)[C@@H]4[C@H]2C(=O)N(CCCCCCO)[C@@H]3C1=O (stereo partly specified),0.922
8,COC(=O)C1(C)C=C2C(=C(c3ccccc3)C(=O)C2C)CN1 (stereo unspecified),-2.05
9,CC(C)N1CC=CC23O[C@@H]4C=CCCOC(=O)C4[C@H]2C(=O)N(CCCCCCO)[C@@H]3C1=O (stereo partly specified),0.937
10,COc1ccc([Si](C)(C)[C@H]2[C@H](CCO)O[C@@]3(C(=O)N(Cc4cccc(NC(=O)[C@H](C)O)c4)c4ccccc43)[C@@H]2C)cc1,-6.16
11,COc1ccc(CCNC(=O)[C@@H]2c3ccccc3C(=O)N(c3ccc(C)cn3)[C@H]2c2ccc(CO)cc2)cc1,1
12,C=CCNC(=O)[C@H]1[C@@H]2C(=O)O[C@@H](c3ccccc3)[C@@H](c3ccccc3)N2[C@@H](c2ccc(O)cc2)[C@]12C(=O)N(C(=O)OCCOC)c1ccc(C#CC3=CCCCC3)cc12,-0.205
13,[N-]=[N+]=NCc1ccccc1[C@@H]1OC(c2ccc(OCCCO)cc2)=N[C@]1(Cc1ccccc1)C(=O)N1CCOCC1,-0.425
14,CC(C)C[C@@H]1NC(=O)[C@H]2C[C@@H](C(=O)NCCCCCCN(C)C)[C@@H](c3cccc(OCCO)c3)N2C1=O,-0.992
15,C=C(/C(=C/C[C@@H](OC(=O)c1ccncc1)c1ccc(OCCO)cc1)c1cnc2ccccc2c1)C(C)C,0.206
16,CS(=O)(=O)CCOC(=O)C1=CC(CCCO)=CC(c2cccs2)N(Cc2cccc(OC(F)(F)F)c2)C=C1C(=O)OCCS(C)(=O)=O (stereo unspecified),-0.96
17,COCCCNC(=O)[C@]1(CCC(=O)OC(C)(C)C)N=C(c2ccc(OCCCO)cc2)O[C@@H]1c1ccccc1N=[N+]=[N-],-0.128
18,Cc1ccc(C2CC=C(C(=O)O)CN2S(=O)(=O)c2ccc(C)cc2)cc1 (stereo unspecified),-1.54

row,SMILES,z-score
1,O=C1O[C@@H](c2ccccc2)[C@@H](c2ccccc2)N2[C@@H](c3ccc(OCCO)cc3)[C@]3(C(=O)Nc4ccccc43)[C@@H](C(=O)N3CCN(c4ncccn4)CC3)[C@H]12,0.652
2,COCCOC(=O)N1C(=O)[C@@]2(c3cc(C#CCNC(N)=O)ccc31)[C@H](c1ccccc1OCCO)N1[C@H](c3ccccc3)[C@H](c3ccccc3)OC(=O)[C@H]1[C@@H]2C(=O)N1CCN(c2ncccn2)CC1,0.241
3,COCCOC(=O)N1C(=O)[C@@]2(c3cc(C#Cc4ccc(OC)cc4)ccc31)[C@H](C(=O)N1CCN(c3ncccn3)CC1)[C@H]1C(=O)O[C@H](c3ccccc3)[C@H](c3ccccc3)N1[C@@H]2c1ccc(OCCO)cc1,-0.0737
4,CN(C)CCCNC(=O)[C@@H]1c2ccccc2C(=O)N(Cc2cc(F)cc(C(F)(F)F)c2)[C@H]1c1ccc(CO)cc1,-0.359
5,CCCNC(=O)[C@@H]1c2ccccc2C(=O)N(c2ccc(C)cn2)[C@H]1c1ccc(CO)cc1,-0.682
6,CN1C(=O)C2C=CC(C(O)c3ccc(I)cc3)N(NC(=O)OC(C)(C)C)C2C1=O (stereo unspecified),-0.639
7,COC(=O)c1c(CC[C@@H](CO)NC(=O)N[C@H](Cc2ccccc2)Cn2cc(-c3ccccc3N)nn2)oc(C(C)=O)c1C(=O)OC,0.336
8,CCCC=C(CCC)[C@@H](NC(=O)c1ccc(-c2ccccc2)cc1)c1ccc(C(=O)OC)cc1,-0.361
9,COCC(=C=CC[C@@H](O)c1ccccc1OCCO)CCO,1.42
10,CC1CC/C=C\[C@H]2OC34C=CCN(C(C)C)C(=O)[C@H]3N(CCCO)C(=O)[C@@H]4C2C(=O)O1 (stereo partly specified),0.817
11,Cn1cccc1C(O)C1C=CC2C(=O)NC(=O)C2N1Nc1ccccn1 (stereo unspecified),-0.868
12,CCCC[C@H]1OB(O)C[C@H]2C1=C(C)C[C@H]1C(=O)N(C)C(=O)[C@H]12,-0.466
13,Cc1ccc(S[C@]2(C(=O)NCC(F)(F)F)CC(=O)N(Cc3ccccc3Cl)[C@@H]2c2ccc(CO)cc2I)cc1,-2.02
14,CC(C)NC(=O)[C@@H]1c2ccccc2C(=O)N(CC23CC4CC(CC(C4)C2)C3)[C@H]1c1ccc(CO)cc1,0.834
15,CCc1cccc(NC(=O)O[C@H]2[C@H](OC(=O)Nc3ccc4c(c3)OCO4)[C@@H](OC(=O)Nc3ccc4c(c3)OCO4)[C@@H](OC)O[C@@H]2CO)c1,-0.36
16,CC(C)OC(=O)C=C1C[C@@H](c2ccc(C#N)cc2)O[C@@H](c2ccc(C#N)cc2)O1,-0.312
17,COC(=O)C1=CCC(c2cccc(Cl)c2)O1 (stereo unspecified),-0.646
18,CCCC[C@@H](O)C1=C(C)C[C@H]2C(=O)N(Cc3ccccc3)C(=O)[C@H]2[C@H]1CO,-0.287

# From PubChem BioAssay
